Measured values as given in PubChem BioAssay AID624330 (Southern Research Specialized Biocontainment Screening …, 2012).
The campaign covered roughly 340,000 compounds. About 2,100 (0.62%) were called active.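 The calls were made as follows: active = first-screen hits whose inhibition reached a set limit at any dose in the follow-up dose series; inconclusive = inhibition above the set first-screen limit but never retested; inactive = the rest.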 Only a sample is shown. Measured potencies and affinities stand elsewhere.

molecular target: Rac GTPase-activating protein 1 (Homo sapiens) (UniProt Q9H0H5); test: blockers of MgcRacGAP-driven Rac1 GTP hydrolysis – biochemical, ADP Hunter fluorescence, primary and confirmatory, confirmation (AID 624330); details: MgcRacGAP-stimulated Rac1 GTP hydrolysis, at 30 µM, hits give high values, GST-tagged Rac1 F28L mutant substrate;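 also: fluorescence reports GDP produced by GAP-driven GTP hydrolysis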
Sequence (Q9H0H5 whole entry, looked up): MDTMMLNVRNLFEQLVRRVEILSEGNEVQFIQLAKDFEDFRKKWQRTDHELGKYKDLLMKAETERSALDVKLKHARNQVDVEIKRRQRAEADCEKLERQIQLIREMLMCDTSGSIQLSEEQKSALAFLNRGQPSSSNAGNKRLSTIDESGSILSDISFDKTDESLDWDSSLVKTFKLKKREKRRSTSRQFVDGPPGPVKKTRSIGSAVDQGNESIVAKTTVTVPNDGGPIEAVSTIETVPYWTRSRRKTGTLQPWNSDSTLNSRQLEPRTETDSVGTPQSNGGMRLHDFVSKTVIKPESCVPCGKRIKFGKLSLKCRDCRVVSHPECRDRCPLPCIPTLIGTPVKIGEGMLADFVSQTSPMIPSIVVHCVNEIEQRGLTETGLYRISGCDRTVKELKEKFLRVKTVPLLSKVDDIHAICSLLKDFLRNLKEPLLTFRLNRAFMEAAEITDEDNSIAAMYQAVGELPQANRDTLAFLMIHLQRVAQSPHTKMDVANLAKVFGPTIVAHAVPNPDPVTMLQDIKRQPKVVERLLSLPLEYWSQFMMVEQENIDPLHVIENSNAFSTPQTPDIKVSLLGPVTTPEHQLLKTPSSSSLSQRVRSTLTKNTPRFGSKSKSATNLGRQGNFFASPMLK

inhibition, inactive:
Cc1ccc(S(=O)(=O)N2CCN(C(=O)c3ccc(N4CCCCC4)c([N+](=O)[O-])c3)CC2)cc1 6.99%, COCCCC1CCN(C(=O)C2CCC(=O)N(Cc3cccc(F)c3)C2)CC1 (stereo not drawn) 7.1%, O=S(=O)(/C(=C/c1ccc(C(F)(F)F)cc1)c1nc2ccccc2[nH]1)c1ccccc1 4.87%, Cc1cccc2c(N)c3c(nc12)CCCC3 (tested in a mixture with another compound) 16.8%, CN1CCc2c1nc1ccccc1c2N (tested in a mixture with another compound) 13.1%, COc1ccc(CNC(=O)Cn2cc3c(n2)CCCCC3)cc1 7.34%, O=C1OC(c2ccccc2)=N/C1=C\N1CCCCC1 -1.27%, O=C1OC(c2ccccc2)=C/C1=C/N1CCCCC1 30.7%, CCN(C(=O)c1c(C)noc1C)c1c(N)n(Cc2ccccc2)c(=O)[nH]c1=O 5.68%, CCn1c(=O)c(C(=O)NCc2ccc(F)cc2)c(O)c2ccccc21 10.4%, CSc1ccc(C#N)cc1NC(=O)c1ccc(Cl)cc1Cl 7.34%, NC1=NC(=O)/C(=C/c2cccs2)S1 4.92%, NC1=NC(=O)/C(=C\c2cccs2)S1 -1.57%, CCCn1c(N)c(C(=O)CSc2nnc(-c3cccs3)n2C2CC2)c(=O)[nH]c1=O 1.21%, O=C(CCN1CCN(c2ccccc2)CC1)NNC(=O)c1ccccc1 10.2%, Cc1ccc(NS(=O)(=O)c2cc(N)ccc2Cl)c(C)c1 11.7%, CNS(=O)(=O)c1cc(N)ccc1C 5.24%, Cc1cc(C)cc(NC(=S)N2CCCC2)c1 4.82%, Clc1ccc(NNc2ccnc3cc(Cl)ccc23)cc1 6.46%, Clc1ccc2c(N/N=C/c3ccc(Br)cc3)ccnc2c1 7.12%, C/C(=N/Nc1ccnc2cc(Cl)ccc12)c1ccc(O)cc1 18.6%, Oc1ccc(/C=N/Nc2ccnc3cc(Cl)ccc23)c(O)c1O 15.3%, C/C(=N/Nc1ccnc2cc(Cl)ccc12)c1ccc(N)cc1 18.6%, CCOc1ccc(Nc2ccnc3cc(Cl)ccc23)cc1 6.93%, CC(=O)c1ccc(N2CCN(c3ccnc4cc(Cl)ccc34)CC2)cc1 1.01%, COc1ccc(N2CCN(c3ccnc4cc(Cl)ccc34)CC2)cc1 13.2%, CN(C)CCNC(=O)NC(=O)c1ccc(Cl)cc1 7.5%, CCOCCCNC(=S)Nc1ccc2nc3n(c(=O)c2c1)CCCCC3 -1.06%, CC(C)C(=O)N1CCN(CCN2C(=O)c3cccc4cccc(c34)C2=O)CC1 12.5%, COC(=O)c1c(C)[nH]c(C(=O)C(C)OC(=O)c2ccco2)c1C (stereo not drawn) 5.7%, Cc1ccc(N(C(C)C(=O)Nc2ccccc2C(=O)N2CCOCC2)S(C)(=O)=O)cc1C (stereo not drawn) 10.3%, O=C1c2ccccc2C(=O)c2[nH]c(=O)[nH]c21 8.15%, COCCNC(=S)NNc1ccc(Cl)c(C(=O)O)c1 7.21%, CCOC(=O)c1c(N2C(=O)Nc3ccccc3N2O)sc2c1CCCCC2 14.2%, CC1(C(=O)O)CCC(C(N)=O)C1(C)C (stereo not drawn) 5.23%, O=C(O)C1OC2OC3(CCCCC3)OC2C2OC3(CCCCC3)OC12 (stereo not drawn) -5.5%, CC(=O)Nc1ccc(NC(=O)C(=O)c2cn(CC(=O)N3CCCC3)c3ccccc23)cc1 4.85%, Cc1cc(C)n2ncc(C(=O)NCc3ccccc3)c2n1 0.67%, COc1cc(/C=N/NC(=S)Nc2cccc(C(=O)O)c2)cc(OC)c1OC 7.41%, COc1cc(/C=N/NC(=S)Nc2cccc(S(=O)(=O)N(C)C)c2)cc(OC)c1O -1.97%, COc1ccc(/C=N/NC(=S)Nc2cccc(C(=O)O)c2)cc1OC -9.15%, CN(C)S(=O)(=O)c1cccc(NC(=S)N/N=C/c2cccc(O)c2)c1 2.96%, CCOC(=O)N1CCN(c2c(N3CCN(c4ccccc4OC)CC3)c(=O)c2=O)CC1 8.07%, O=C(COC(=O)c1ccc(Cl)c(S(=O)(=O)N2CCCCC2)c1)NCc1ccco1 5.55%, CCC(C)NS(=O)(=O)c1ccc(OCC(=O)Nc2ccc(F)cc2F)cc1 (stereo not drawn) 4.64%, CCCOc1ccc(/C(O)=C2/C(=O)C(=O)N(CCCn3ccnc3)C2c2ccco2)cc1 (stereo not drawn) 7.22%, COc1ccc(NC(=O)CN(c2cc(C)cc(C)c2)S(=O)(=O)c2c(C)n[nH]c2C)cc1 6.02%, C=CCc1ccc(OCCCCN2CC(C)OC(C)C2)c(OC)c1 (stereo not drawn) 16.2%, C=CCc1cc(Cl)ccc1OCCN1CC(C)OC(C)C1 (stereo not drawn) 26.3%, CC(=O)C1=C(O)C(=O)N(c2ccc(F)cc2)C1c1ccc(C)cc1 (stereo not drawn) 9.06%, COc1ccc(CN2CCN(Cc3c[nH]c4ccccc34)CC2)cc1 30.3%, COc1ccc(C(=O)C2CCCN(Cc3c[nH]c4ccccc34)C2)c(OC)c1 (stereo not drawn) -5.48%, COc1ccc(S(=O)(=O)N2CCN(Cc3c[nH]c4ccccc34)CC2)cc1 -10.1%, c1ccc(CN2CCN(Cc3c[nH]c4ccccc34)CC2)cc1 8.7%, COc1ccc(Br)cc1CN1CCCCCC1 25.6%, COc1ccc(Br)cc1CN1CCCCCCC1 11.8%, COc1ccc(Br)cc1CN1CCN(S(=O)(=O)Cc2ccccc2)CC1 19.2%, COc1ccc(Br)cc1CN1CCSCC1 19.9%, CCOc1ccc(NC(=O)Nc2c(C)n(C)n(-c3ccccc3)c2=O)cc1 0.15%, O=C(NCc1ccc(F)cc1)C1CCCN(S(=O)(=O)c2ccc(Br)s2)C1 (stereo not drawn) 5.11%, COc1ccccc1NC(=O)C1=C(C)Nc2nc(-c3cccs3)nn2C1c1cccc(O)c1 (stereo not drawn) 3.45%, Cc1c(C(=O)OCC(=O)Nc2c(C)n(C)n(-c3ccccc3)c2=O)cccc1[N+](=O)[O-] -3.37%, COc1ccc(C(=O)N/C(=C\c2cc(OC)c(OC)cc2[N+](=O)[O-])C(=O)NCC(=O)O)cc1 5.33%, COc1ccc(-c2nc3c(C(=O)NCCN(C)C)cccc3c3ccccc23)cc1 28.1%, CN(C)CCNC(=O)c1cccc2nc3cccc(F)c3nc12 14%, CCN(CC)S(=O)(=O)c1cccc(C(=O)N/N=C/c2cccc(O)c2O)c1 15%, O=C(N/N=C/c1ccc(F)c(F)c1)c1cccc(S(=O)(=O)N2CCCCC2)c1 0.51%, CCOc1cc(/C=N/NC(=O)c2cccc(S(=O)(=O)N3CCCC3)c2)ccc1OCC(=O)N(C)C 5.83%, CCN(CC)S(=O)(=O)c1cccc(C(=O)N/N=C/c2cc(OC)c(O)c(OC)c2)c1 13.8%, O=C(O)c1ccc(S(=O)(=O)N2CCCCCCC2)cc1 13.8%, CCOc1ccccc1/C=N/NC(=O)c1cccc(S(=O)(=O)N2CCOCC2)c1 5.13%, O=C(NN=Cc1ccc(F)cc1)c1cccc(S(=O)(=O)N2CCCC2)c1 6.35%, O=C(/C=C/c1ccc(N2CCCCC2)c([N+](=O)[O-])c1)c1ccc(S(=O)(=O)N2CCCC2)cc1 6.38%, COc1cc2c(cc1OC)C(c1ccccc1)N(C(=O)C(C)(C)C)CC2 (stereo not drawn) 5.24%, COc1cc(/C=N/NC(=O)c2cccc(S(=O)(=O)N3CCCCC3)c2)cc(Br)c1O 18.1%, COc1cc(/C=N/NC(=O)c2cccc(S(=O)(=O)N3CCCC3)c2)cc(OC)c1O 15.2%, O=C(COC(=O)C1CC1)NCCc1ccccc1 -3.28%, COCCCN1C(=O)C(CC(=O)NCc2ccco2)CC(C(=O)N(C)C)=C1C (stereo not drawn) 14.3%, CCOc1ccc(NS(=O)(=O)c2ccc(N)cc2)cc1 1.38%, CCOc1ccc(NC(N)=O)cc1 2.99%, CCc1ccc(N2CN(Cc3cccnc3)CNC2=S)cc1 4.47%, COc1ccc(C2C(C(=O)Nc3cccc(C)n3)c3ccccc3C(=O)N2C)cc1 (stereo not drawn) 5.99%, O=C(c1cccnc1)N1CCN(Cc2ccc3ccccc3c2)CC1 22.8%, O=C(c1cccnc1)N1CCN(Cc2cccc(F)c2)CC1 23.3%, O=C(c1cccc(F)c1)N1CCN(Cc2ccco2)CC1 24.7%, COc1ccc(Br)cc1CN1CCN(C(=O)c2cccc(F)c2)CC1 26.9%, O=C(CCn1nc(-c2ccc(Cl)cc2)ccc1=O)N1CCN(c2ccccc2)CC1 11.2%, Cc1sc(NC(=O)CCC(=O)O)c(C#N)c1C 4.82%, CCCCNc1c(-c2ccc(-c3ccc(OC)cc3)c(OC)c2)nc2ccccn12 0.86%, CCc1nc2ccccc2c(C(=O)O)c1C 1.89%, CCOc1ccc(CC2S/C(=N/N=C/c3ccco3)NC2=O)cc1 (stereo not drawn) -0.79%, CN(C(=O)c1ccc(NC(=O)Cc2ccc(NC(=O)C3CCN(C(=O)C4CCCC4)CC3)cc2)cc1)C1CC1 4.41%, CCC(C)NC(=O)CNC(=S)N(CCCN1CCOCC1)Cc1cccs1 (stereo not drawn) -3.85%
